Inconclusive results are not listed. The source made the active and inactive calls. Calls come from the whole dose curve; as a rule, active = well fitted inhibition curve with a large enough effect; inconclusive = small, poorly fitted or top-dose-only effect; inactive = flat fitted curve, though single readings scatter.
Assays:
[1] = test system: FAB9; assay: qHTS profiling for inhibitors of Plasmodium falciparum proliferation (AID 504749); note: potency is the fitted concentration of half-maximal effect; conditions: P. falciparum in erythrocytes, SYBR Green DNA, 72 h; series mostly up to 28.7 µM
In short: (§1)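 Each compound contacts P. falciparum-infected red blood cells for 72 h at 37 C; lysis buffer (Tris, EDTA, saponin, Triton X, SYBR Green I) is added and fluorescence measured next morning; values normalized to controls.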

[2] = test system: GB4; assay: as above; conditions: P. falciparum in erythrocytes, SYBR Green DNA, 72 h; series mostly up to 28.7 µM
In short: as §1

[3] = test system: ICS; assay: as above; conditions: P. falciparum in erythrocytes, SYBR Green DNA, 72 h; series mostly up to 28.7 µM
In short: as §1

[4] = test system: JCK; assay: as above; conditions: P. falciparum in erythrocytes, SYBR Green DNA, 72 h; series mostly up to 28.7 µM
In short: as §1

[5] = test system: P93_24; assay: as above; conditions: P. falciparum in erythrocytes, SYBR Green DNA, 72 h; series mostly up to 28.7 µM
In short: as §1

[6] = test system: PC26; assay: as above; conditions: P. falciparum in erythrocytes, SYBR Green DNA, 72 h; series mostly up to 28.7 µM
In short: as §1

[7] = test system: TAB165; assay: as above; conditions: P. falciparum in erythrocytes, SYBR Green DNA, 72 h; series mostly up to 28.7 µM
In short: as §1

[8] = test system: W2; assay: as above; conditions: P. falciparum in erythrocytes, SYBR Green DNA, 72 h; series mostly up to 28.7 µM
In short: as §1

[9] = test system: CRL-7250; assay: Cytotoxic Profiling of Annotated Libraries Using Quantitative High-Throughput Screening (AID 1296008); conditions: Five cell lines viability, CellTiter-Glo ATP luminescence, 48-72 h; max response: hits give low values; for max response: % is set by controls: 0 for no effect and ±100 for the full control effect
In short: (§2)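 Cells exposed to compounds for 48 or 72 hr at 37 degrees Celsius. Viability read as ATP-coupled luminescence with CellTiter-Glo after 10 min at room temperature.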

[10] = test system: ECU; assay: qHTS profiling for inhibitors of Plasmodium falciparum proliferation (AID 504749); note: potency is the fitted concentration of half-maximal effect; conditions: P. falciparum in erythrocytes, SYBR Green DNA, 72 h; series mostly up to 28.7 µM
In short: as §1

[11] = test system: HB3; assay: as above; conditions: P. falciparum in erythrocytes, SYBR Green DNA, 72 h; series mostly up to 28.7 µM
In short: as §1

[12] = test system: N140; assay: as above; conditions: P. falciparum in erythrocytes, SYBR Green DNA, 72 h; series mostly up to 28.7 µM
In short: as §1

[13] = test system: P94_40; assay: as above; conditions: P. falciparum in erythrocytes, SYBR Green DNA, 72 h; series mostly up to 28.7 µM
In short: as §1

[14] = test system: PAD; assay: as above; conditions: P. falciparum in erythrocytes, SYBR Green DNA, 72 h; series mostly up to 28.7 µM
In short: as §1

[15] = test system: SC27B; assay: as above; conditions: P. falciparum in erythrocytes, SYBR Green DNA, 72 h; series mostly up to 28.7 µM
In short: as §1

[16] = test system: TAB109; assay: as above; conditions: P. falciparum in erythrocytes, SYBR Green DNA, 72 h; series mostly up to 28.7 µM
In short: as §1

[17] = test system: TAB113; assay: as above; conditions: P. falciparum in erythrocytes, SYBR Green DNA, 72 h; series mostly up to 28.7 µM
In short: as §1

[18] = test system: PC15; assay: as above; conditions: P. falciparum in erythrocytes, SYBR Green DNA, 72 h; series mostly up to 28.7 µM
In short: as §1

[19] = test system: PC49; assay: as above; conditions: P. falciparum in erythrocytes, SYBR Green DNA, 72 h; series mostly up to 28.7 µM
In short: as §1

[20] = test system: HEK293; assay: Cytotoxic Profiling of Annotated Libraries Using Quantitative High-Throughput Screening (AID 1296008); conditions: Five cell lines viability, CellTiter-Glo ATP luminescence, 48-72 h; max response: hits give low values; for max response: % is set by controls: 0 for no effect and ±100 for the full control effect
In short: as §2
Note: nearly all actives have a fitted effect of over 60% in size.

Oc1ccc2[nH]cc(CCCCN3CC=C(c4ccccc4)CC3)c2c1
inactive: Potency [1] | Potency [4] | max response [9] 4.19%
active: Potency [2] 9.53 µM | Potency [3] 8.91 µM | Potency [5] 11.2 µM | Potency [6] 13.5 µM | Potency [7] 11.2 µM | Potency [8] 5.36 µM

OC(c1ccccc1)(c1ccccc1)C1CCNCC1
inactive: Potency [10] | Potency [1] | Potency [2] | Potency [11] | Potency [4] | Potency [12] | Potency [5] | Potency [13] | Potency [14] | Potency [6] | Potency [15] | Potency [16] | Potency [17] | Potency [7] | Potency [8] | max response [9] 4.48%

Clc1ccc(CO/N=C(\Cn2ccnc2)c2ccc(Cl)cc2Cl)c(Cl)c1
inactive: max response [9] -2.86%
active: Potency [10] 2.24 µM | Potency [2] 1.69 µM | Potency [11] 7.94 µM | Potency [3] 1.12 µM | Potency [12] 2.24 µM | Potency [5] 2.24 µM | Potency [13] 2.82 µM | Potency [14] 2.51 µM | Potency [18] 3.16 µM | Potency [6] 4.26 µM | Potency [15] 3.16 µM | Potency [16] 3.55 µM | Potency [17] 2.51 µM | Potency [7] 1.41 µM | Potency [8] 1.69 µM

O=C1NCN(c2ccccc2)C12CCN(CCCOc1ccc(F)cc1)CC2
active: Potency [2] 6.75 µM | Potency [5] 8.91 µM | Potency [8] 5.36 µM
inactive: Potency [10] | Potency [1] | Potency [11] | Potency [4]

C=CCOC(Cn1ccnc1)c1ccc(Cl)cc1Cl (stereo unspecified)
active: Potency [10] 3.98 µM | Potency [2] 4.78 µM | Potency [11] 11.2 µM | Potency [3] 2.51 µM | Potency [12] 5.62 µM | Potency [5] 3.98 µM | Potency [13] 10 µM | Potency [14] 8.91 µM | Potency [18] 8.91 µM | Potency [6] 7.57 µM | Potency [15] 10 µM | Potency [16] 7.94 µM | Potency [17] 8.91 µM | Potency [7] 3.16 µM | Potency [8] 4.26 µM
inactive: max response [9] -16.8%

CNC(=O)Oc1cccc2ccccc12
active: Potency [13] 12.6 µM
inactive: Potency [10] | Potency [1] | Potency [11] | Potency [4] | Potency [12] | Potency [19] | Potency [15] | Potency [16] | Potency [17]

CC1=C2[C@H]3OC(=O)[C@@H](C)[C@@H]3CC[C@@]2(C)C=CC1=O
inactive: max response [20] -1.89%

ClC1=C(Cl)C2(Cl)C(CBr)CC1(Cl)C2(Cl)Cl (stereo unspecified)
inactive: Potency [10] | Potency [1] | Potency [2] | Potency [11] | Potency [4] | Potency [12] | Potency [5] | Potency [13] | Potency [14] | Potency [18] | Potency [6] | Potency [19] | Potency [15] | Potency [16] | Potency [17] | Potency [7] | max response [9] -0.0053%

CN1C(=O)[C@@H](NC(=O)c2cc3ccccc3[nH]2)N=C(c2ccccc2)c2ccccc21
active: Potency [10] 10 µM | Potency [2] 15.1 µM | Potency [3] 8.91 µM | Potency [13] 11.2 µM | Potency [7] 10 µM | Potency [8] 7.57 µM
inactive: Potency [1] | Potency [4] | Potency [18] | Potency [19] | max response [9] -23.4%

CCC1(c2ccccc2)CCC(=O)NC1=O (stereo unspecified)
active: Potency [3] 11.2 µM
inactive: Potency [10] | Potency [1] | Potency [4] | Potency [12] | Potency [13] | Potency [14] | Potency [18] | Potency [6] | Potency [19] | Potency [15] | Potency [16] | Potency [17] | Potency [7] | outcome [9]

N#Cc1nn(-c2c(Cl)cc(C(F)(F)F)cc2Cl)c(N)c1S(=O)C(F)(F)F (stereo unspecified)
inactive: Potency [19] | max response [9] -17%
active: Potency [2] 7.57 µM | Potency [3] 5.62 µM | Potency [12] 7.94 µM | Potency [18] 12.6 µM | Potency [6] 9.53 µM | Potency [15] 5.01 µM | Potency [17] 6.31 µM | Potency [7] 6.31 µM

CC(C)(O)C(Cl)(Cl)Cl
active: Potency [10] 3.98 µM | Potency [1] 7.94 µM | Potency [2] 2.69 µM | Potency [11] 2 µM | Potency [3] 0.891 µM | Potency [4] 11.2 µM | Potency [12] 2.51 µM | Potency [5] 2.24 µM | Potency [13] 2.51 µM | Potency [14] 3.55 µM | Potency [18] 2.24 µM | Potency [6] 8.49 µM | Potency [19] 7.08 µM | Potency [15] 4.47 µM | Potency [16] 3.16 µM | Potency [17] 4.47 µM | Potency [7] 1.78 µM | Potency [8] 1.51 µM

C[C@]12Cc3nonc3C[C@@H]1CC[C@@H]1[C@@H]2CC[C@@]2(C)[C@H]1CC[C@]2(C)O
inactive: Potency [10] | Potency [1] | Potency [2] | Potency [11] | Potency [4] | Potency [12] | Potency [5] | Potency [13] | Potency [14] | Potency [18] | Potency [6] | Potency [19] | Potency [15] | Potency [16] | Potency [17]

— PubChem BioAssay (NCATS)
